Assay outcomes (PubChem)
This is one part of a sample in which hits are shown more often than they occur.
mHTT-CaM PPI inh: mutant huntingtin-calmodulin interaction inhibitors – biochemical, AlphaScreen, primary screen; AID 1671202, 2021; inhibition, % at 15 µM; AlphaScreen His-mHTT/GST-CaM binding, luminescence; 190,000 tested, 3.6% active;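 note: 0% = both proteins with DMSO and 100% = one protein alone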
Pf apPOL block: Pf-apPOL inhibitors, biochemical, fluorescence | Recombinant Pf-apPOL, molecular beacon fluorescence, 1.5 h | inhibition, % at 10 µM | 210,000 tested, 0.25% active | AID 1794808, 2022
* = called active by the depositor; i = inactive; nt = not tested or not shown; ! = not confirmed by another sample. Cut-off read from the data, not from the text of the source: active = inhibition above about 50%; inactive = the rest.

SMILES	mHTT-CaM PPI inh	Pf apPOL block
CCC(C)NC(=O)C1CC(c2ccccc2)CN(C(=O)c2ccoc2)C1 (stereo not drawn)	15	0
COc1ccccc1C=CC=C1Oc2cc(OC(C)=O)ccc2C1=O	14	2
Cc1cc(C)c(-c2csc(NC(=O)c3cc(=O)c4ccccc4o3)n2)c(C)c1	-5	2
Cc1ccc(S(=O)(=O)N(C)C)cc1NC(=O)Nc1ccc(OC(F)(F)F)cc1	nt	-1
CCOC(=O)C1CCN(S(=O)(=O)c2ccc3[nH]c4c(c3c2)CCCCC4)CC1	71*	-5
Cc1cc(OCc2nc(C(=O)NC(C)C)cs2)ccc1Cl	66*	-10
COc1ccc(C(=O)Nc2cccc(C)n2)c(OC)c1OC	-8	0
O=C(CSc1nn2c(SCC(=O)c3cccs3)nnc2s1)c1cccs1	17	5
CC(Sc1nnc(-c2ccco2)o1)C(=O)NC(c1ccccc1)c1ccccc1 (stereo not drawn)	-1	-3
COc1ccc(N(C)C(=O)c2nc(C)n(C3CCN(C)CC3)c2C)cc1	76*	6
CCOC(=O)Oc1c(Cl)cc2oc(=O)sc2c1Br	54*	0
COc1ccccc1NS(=O)(=O)c1ccc2[nH]c(=O)sc2c1	-2	0
COc1ccc(CCN2CC(C(=O)NCc3cc(F)cc(F)c3)CC2=O)cc1OC (stereo not drawn)	3	0
CCOc1ccc(N2COc3ccc(F)cc3C2)cc1	59*	2
CC(C)C(C(=O)O)N1C(=O)C(=Cc2ccco2)SC1=S (stereo not drawn)	11	36
COc1ccc(-c2ccccc2)cc1NCc1ccc(OC)c(OC)c1	73*	-6
COc1c(I)cc(Cl)c2cccnc12	nt	-4
CCCOc1ccc(/C=C2\C(=O)ON=C2C)cc1OC	78*	-6
Cc1ccccc1C1c2ccsc2CCN1C(=O)C1CC1 (stereo not drawn)	-11	0
N#Cc1cccc(CN2CCC(c3nncn3-c3ccccc3)CC2)c1	9	-2
O=C(Cn1cnc(-c2cccs2)cc1=O)Nc1ccc(-c2ccc(=O)[nH]n2)cc1	20	-6
CCN(CC)C(=O)CSc1nc2n[nH]c(C)c2c(=N)n1-c1ccc(C)c(Cl)c1	14	-3
COc1ccc(N2CCN(CC(O)COc3ccc(C)c(C)c3)CC2)cc1 (stereo not drawn)	36	0
Cc1cc(NC(=O)Cn2c(=O)n(CCCC(=O)NCc3ccco3)c(=O)c3ccccc32)n[nH]1	2	7
Cc1ccc(Cl)cc1N1CCN(C(=O)C2Oc3ccccc3NC2=O)CC1 (stereo not drawn)	81*	0
SMILES	mHTT-CaM PPI inh	Pf apPOL block
COc1ccc(C2CC(c3ccc(C)cc3C)=NN2C(=O)CN2CCOCC2)cc1 (stereo not drawn)	63*	-6
CC1CCCN(S(=O)(=O)c2ccc(Cl)cc2)C1 (stereo not drawn)	-14	-4
COc1cc(Br)c(Br)cc1N	-11	nt
CCOc1ccc(CNC(=O)c2cc(NC(C)=O)cc3nc(C)ccc23)cc1	18	7
CNC(=O)CN1c2ccccc2C(C)(C)C12C=Cc1cc([N+](=O)[O-])ccc1O2 (stereo not drawn)	96*	-4
CSc1nnc2c(n1)OC(c1ccc(Br)s1)Nc1ccccc1-2 (stereo not drawn)	57*	-3
CCN1N=C(C(=O)N2CCC(C)CC2)S(=O)(=O)c2ccccc21	-11	1
O=[N+]([O-])c1ccc(O)c(C=Nc2nc3c(O)cccc3s2)c1	13	-5
COc1ccc(NC(=O)CC2CCC2)cc1	-6	5
OC(C#CC(O)(c1ccccc1)c1ccccc1)c1cccs1 (stereo not drawn)	-1	-4
COc1ccc(NC2(c3ccc(Cl)cc3)C(=O)c3ccccc3C2=O)cc1	100*	-3
COCCCn1c(C)cc(C(=O)N2CCc3nc4cc[nH]n4c(=O)c3C2)c1C	15	1
Cc1ccnc(NC(c2ccc(F)cc2)c2ccc3cccnc3c2O)c1 (stereo not drawn)	98*	2
O=C1CCN(CCc2ccccc2)CCN1[C@H](COc1ccccc1)Cc1ccccc1	98*	-4
CCC(=O)NCc1nc2c(n1CC)CN(C(=O)Cc1cccs1)CC2	19	5
Cc1cc(/C=C2/SC(=O)NC2=O)c(C)n1-c1cccc([N+](=O)[O-])c1	41	0
O=C(CSc1ccc(-c2ccccn2)nn1)c1ccc([N+](=O)[O-])cc1	100*	2
CCn1cc2c3c(cccc31)CN(C(=O)COc1ccccc1)CC2	75*	-8
CS(=O)(=O)N(Cc1ccccc1Cl)c1ccc(C(=O)N2CCc3ccccc3C2)cc1	98*	-1
COc1cc2c(cc1OC)C(c1ccc(Cl)cc1)OC1=C2C(=O)c2ccccc21 (stereo not drawn)	68*!	-1
C=CCNC(=O)c1c[nH]c2ccc(S(=O)(=O)N(CC)c3ccc(F)cc3)cc2c1=O	15	-10
CCCc1nc2c(c(=O)n1CC(=O)Nc1cc(C)ccc1C)CCN(Cc1ccccc1)C2	5	-1
COc1cccc(CNC(=O)N2CCC3(CC2)Nc2cc(F)ccc2-n2cccc23)c1	44	3
CC[C@@]1(O)C(=O)OCc2c1cc1n(c2=O)Cc2cc3c(CN(C)C)c(O)ccc3nc2-1	nt	84*
CCCCN1CCN(C(=O)CC2Sc3ncccc3N(CC(C)C)C2=O)CC1 (stereo not drawn)	-2	-4
SMILES	mHTT-CaM PPI inh	Pf apPOL block
COc1ccc(NS(=O)(=O)c2ccc3[nH]c4c(c3c2)CCCC4)cc1	80*	-5
COc1ccc(-c2ccc(OC)c([C@H]3[C@@H]4C=CCC[C@@]4(C)C(=O)N3Cc3ccccc3)c2)cc1	38	-4
Cc1cc(C)nc(NC=C(C#N)C(=O)c2cccc(CSc3ccccc3)c2)n1	nt	-3
CCC(C)c1ccc(OCCCN2CCN(C)CC2)cc1 (stereo not drawn)	3	-7
COc1ccc(N2CCN(/C(=N/O)c3nonc3N)CC2)c([N+](=O)[O-])c1	i	-3
N#CC1=C(N)C(C#N)(C#N)C(c2cccc(F)c2)C2CCCC=C12 (stereo not drawn)	23	-3
COc1cccc(C2C(C#N)=C(N)Oc3n[nH]c(C)c32)c1 (stereo not drawn)	-1	0
N#CC1=C(N)Oc2c(C=Nc3ccccc3)ccc(O)c2C1c1ccc([N+](=O)[O-])cc1 (stereo not drawn)	35	3
CC(C)(C)N=C1Nc2ncccc2NC12CCN(C(=O)c1cc(-c3cccs3)[nH]n1)CC2	57*	-3
CCCCOc1ccc(C(=O)Oc2cc(C)[nH]c(=O)c2[N+](=O)[O-])cc1	10	-6
CC(=O)N(CN1C(=O)c2ccc([N+](=O)[O-])cc2C1=O)c1ccc(Oc2ccc(Cl)cc2)cc1	3	92*
Cc1ccc2c(c1)c1c3n2CCN(C=O)C3CCC1 (stereo not drawn)	39	-5
COc1ccc(OC)c(S(=O)(=O)Nc2ccccn2)c1	-1	-7
CN(CC(=O)N1CCOCC1)S(=O)(=O)c1ccc2[nH]c3c(c2c1)CCCC3	12	-6
O=C(NCCN1CCN(C(=O)c2ccccc2Br)CC1)C(=O)Nc1ccc(F)cc1	11	-4
COc1ccc(C(=O)N2CCc3cn(C)c4cccc(c34)C2)cc1F	32	-3
Cc1ccc(CNC(=O)c2c[nH]n3c(=O)cc(CSc4ccc(Cl)cc4)nc23)cc1	65*	47
CCC[C@H]1[C@@H](OC(=O)N2CCN(c3ccccc3)CC2)CC[C@@]23CCCN2C(=O)CCC[C@@H]13	99*	-5
CC(=O)c1cccc(NC(=O)Cc2c(C)nc(SCc3cccc(Cl)c3)[nH]c2=O)c1	51*	-5
